Inconclusive results are not listed. Calls of active or inactive are those of the source. Unless noted, calls follow the shape of the full dose curve.
Key:
[1] = Nuclear factor erythroid 2-related factor 2/antioxidant responsive element (Nrf2/ARE) small molecule agonists: qHTS cell viability counter screen in human keratinocytes (AID 1919968; active = well fitted curve in the direction sought with a large enough effect in the repeat runs; an effect the other way counts as inactive or inconclusive; also: nearly all actives have a fitted effect of over 55% in size)
Method in brief: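 In human HaCaT keratinocytes stably expressing an ARE-driven luciferase, compound exposure lasted 23 h at 37 C under 5% CO2. Viable cells are quantified with a protease-based fluorogenic reagent (CellTiter-Fluor) read 1 h after addition.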

[2] = Nuclear factor erythroid 2-related factor 2/antioxidant responsive element (Nrf2/ARE) small molecule agonists: luciferase reporter gene qHTS assay in human keratinocytes (AID 1919969); also: nearly all actives have a fitted effect of over 35% in size
[3] = molecular target: Gonadotropin-releasing hormone receptor (Homo sapiens) (UniProt P30968); test: Human gonadotropin-releasing hormone receptor (GnRHR) small molecule agonists, calcium flux assay in GnRHR-HEK293 cells (AID 1920063); also: nearly all actives have a fitted effect of over 35% in size
Chain of Gonadotropin-releasing hormone receptor (Homo sapiens) (P30968 whole entry, looked up): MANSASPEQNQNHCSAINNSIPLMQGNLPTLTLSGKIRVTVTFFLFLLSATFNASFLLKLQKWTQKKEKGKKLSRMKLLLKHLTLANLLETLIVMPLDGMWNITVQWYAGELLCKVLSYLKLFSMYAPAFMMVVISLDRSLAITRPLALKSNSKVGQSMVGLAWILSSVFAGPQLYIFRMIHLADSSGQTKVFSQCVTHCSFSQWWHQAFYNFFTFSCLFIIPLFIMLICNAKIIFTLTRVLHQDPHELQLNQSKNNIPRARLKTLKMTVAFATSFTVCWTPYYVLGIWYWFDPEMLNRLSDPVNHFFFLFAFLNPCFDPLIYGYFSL
Method in brief: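 Intracellular calcium rise is the read-out: engineered human GnRHR HEK293 cells, dye-loaded, are exposed to DMSO-dissolved compounds and fluorescence at Ex/Em 480/540 is tracked for 3 min.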

[4] = molecular target: KiSS-1 receptor (Homo sapiens) (UniProt Q969F8); test: Human kisspeptin (KISS1R) small molecule agonists, calcium flux assay in KISS1R-HEK293 cells (AID 1920064; active = well fitted curve in the direction sought with a large enough effect in the repeat runs; an effect the other way counts as inactive or inconclusive)
Chain of KiSS-1 receptor (Homo sapiens) (Q969F8 whole entry, looked up): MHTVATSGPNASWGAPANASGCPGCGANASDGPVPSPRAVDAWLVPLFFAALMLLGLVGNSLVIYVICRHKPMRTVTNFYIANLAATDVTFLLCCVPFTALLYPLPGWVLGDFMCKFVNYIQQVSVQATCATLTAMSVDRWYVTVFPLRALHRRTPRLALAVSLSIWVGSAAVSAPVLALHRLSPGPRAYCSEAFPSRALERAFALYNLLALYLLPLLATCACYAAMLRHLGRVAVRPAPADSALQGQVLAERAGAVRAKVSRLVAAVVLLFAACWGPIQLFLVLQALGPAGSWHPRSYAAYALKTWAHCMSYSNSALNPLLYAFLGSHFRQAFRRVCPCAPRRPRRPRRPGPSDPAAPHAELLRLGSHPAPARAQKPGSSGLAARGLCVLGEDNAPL
Method in brief: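 Concentration-response testing used 15 concentrations in triplicate on human KISS1R-expressing HEK293 cells. Calcium-dependent fluorescence (Ex/Em 480/540) was followed kinetically for 3 min after compound transfer.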

[5] = G protein-coupled receptor (GPCR) small molecule agonists, calcium flux assay: HEK293 wild type cell line counter screen (AID 1920065)
Method in brief: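 Fluorescence intensity signals activation. After overnight (18 h) culture and a 1 h calcium dye load at 37 C, compounds are added by pin tool and the plate read at 480/540 nm for 3 min in 1 s steps.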

[6] = p53 small molecule agonists, cell-based qHTS assay with human liver microsomes (AID 1963577)
Method in brief: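 Compounds act here after metabolic activation: human liver microsomes and NADPH, both at 0.5 mg/mL final, were co-added to p53RE-bla cells. Incubation ran 16 h at 37 C, followed by LiveBLAzer detection.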

[7] = p53 small molecule agonists, cell-based qHTS assay with rat liver microsomes (AID 1963578)
Method in brief: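 Read-out is beta-lactamase reporter fluorescence (LiveBLAzer, 2 h, room temperature, dark) in p53RE-bla cells treated 16 h at 37 C with compound, rat liver microsomes and NADPH, both 0.5 mg/mL final.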

[8] = p53 small molecule agonists, cell-based qHTS assay with human liver microsomes: qHTS cell viability counter screen (AID 1963579); also: nearly all actives have a fitted effect of over 45% in size
Method in brief: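 Cells carrying the p53 response-element beta-lactamase reporter are treated for 16 h at 37 C with test compounds in the presence of human liver microsomes and NADPH (both 0.5 mg/mL final); ATP-based CellTiter-Glo luminescence then reports viability.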

[9] = p53 small molecule agonists, cell-based qHTS assay with rat liver microsomes: qHTS cell viability counter screen (AID 1963580); also: nearly all actives have a fitted effect of over 45% in size
Method in brief: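 After the beta-lactamase ratio was read, CellTiter-Glo was added to the same wells and luminescence measured at 30 min; cells had been treated 16 h at 37 C with compounds, rat liver microsomes and NADPH (0.5 mg/mL final each).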

[10] = p53 small molecule agonists, cell-based qHTS assay: qHTS cell viability counter screen (AID 1963581); also: nearly all actives have a fitted effect of over 45% in size
Method in brief: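 Luminescence from CellTiter-Glo, reflecting ATP content, serves as the cytotoxicity measure; it is taken after the 2 h reporter substrate step in HCT-116 p53RE-bla cells dosed for 16 h at 37 C.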

[11] = p53 small molecule agonists, cell-based qHTS assay (AID 1963582; active = well fitted activation curve with a large enough effect in the signal ratio in the repeat runs, not every such curve was filed as active; the % refers to the signal ratio)
Method in brief: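 After plating, p53RE-bla cells sat 5 h in the incubator; compounds or DMSO vehicle were pinned in; a 16 h incubation at 37 C followed; FRET substrate was added and, 2 h later at RT, fluorescence was measured.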

[12] = molecular target: Muscarinic acetylcholine receptor M1 (Homo sapiens) (UniProt P11229); test: Cholinergic receptor muscarinic 1 (CHRM1) small molecule agonists, cell-based qHTS assay (AID 1963589); also: nearly all actives have a fitted effect of over 35% in size
Chain of Muscarinic acetylcholine receptor M1 (Homo sapiens) (P11229 whole entry, looked up): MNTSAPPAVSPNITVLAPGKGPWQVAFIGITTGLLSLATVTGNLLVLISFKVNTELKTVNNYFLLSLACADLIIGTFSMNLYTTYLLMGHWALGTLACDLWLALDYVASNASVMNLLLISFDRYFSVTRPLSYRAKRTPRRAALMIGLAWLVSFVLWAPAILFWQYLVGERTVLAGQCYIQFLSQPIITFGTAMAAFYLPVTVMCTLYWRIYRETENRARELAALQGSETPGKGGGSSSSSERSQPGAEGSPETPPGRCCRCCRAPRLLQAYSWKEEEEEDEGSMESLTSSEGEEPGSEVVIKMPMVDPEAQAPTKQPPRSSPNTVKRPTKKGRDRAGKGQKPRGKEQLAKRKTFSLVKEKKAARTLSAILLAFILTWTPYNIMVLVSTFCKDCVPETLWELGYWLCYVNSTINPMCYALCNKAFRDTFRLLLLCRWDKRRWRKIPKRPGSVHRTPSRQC
Method in brief: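 Fluorescent calcium dye reports M1 activation in stably transfected CHO cells. Compounds, 15 concentrations, added after 1 h dye loading at 37 C; kinetic reading at 1 sec intervals.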

[13] = cAMP Responsive Elements (CRE) small molecule agonists, cell-based qHTS assay (AID 1963590)
Method in brief: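 Compound exposure lasted 3 h at 37 C/5% CO2 in CRE-bla HEK 293T cells grown in assay medium with 10% dialyzed FBS and 25 mM HEPES. Reporter signal came from LiveBLAzer B/G FRET substrate, 2 h, room temperature.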

[14] = cAMP Responsive Elements (CRE) small molecule antagonists, cell-based qHTS assay (AID 1963591; active = well fitted inhibition curve with a large enough effect in the signal ratio in the repeat runs, not every such curve was filed as active; the % refers to the signal ratio)
Method in brief: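 Stimulation used NKH477 at a final 0.25 uM for 3 h in compound-treated CRE-bla HEK293T cells, seeded 18 h beforehand. Reporter activity was measured with LiveBLAzer B/G FRET substrate after 2 h at room temperature.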

[15] = molecular target: D(2) dopamine receptor (Homo sapiens) (UniProt P14416); test: Dopamine D2 receptor (DRD2) small molecule agonists, cell-based qHTS assay (AID 1963594); also: nearly all actives have a fitted effect of over 35% in size
Chain of D(2) dopamine receptor (Homo sapiens) (P14416 whole entry, looked up): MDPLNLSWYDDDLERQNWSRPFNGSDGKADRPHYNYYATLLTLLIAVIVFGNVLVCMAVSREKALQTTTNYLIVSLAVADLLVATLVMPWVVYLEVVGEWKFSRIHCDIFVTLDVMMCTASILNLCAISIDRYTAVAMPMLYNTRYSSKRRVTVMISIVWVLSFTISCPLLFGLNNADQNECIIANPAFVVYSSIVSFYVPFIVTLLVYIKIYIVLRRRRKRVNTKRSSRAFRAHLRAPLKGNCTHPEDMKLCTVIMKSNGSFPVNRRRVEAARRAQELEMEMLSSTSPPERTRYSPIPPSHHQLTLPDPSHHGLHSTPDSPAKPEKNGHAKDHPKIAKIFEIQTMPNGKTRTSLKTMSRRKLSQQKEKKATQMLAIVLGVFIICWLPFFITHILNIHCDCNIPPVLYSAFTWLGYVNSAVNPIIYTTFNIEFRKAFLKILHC
Method in brief: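 HEK293 cells stably expressing human DRD2, pre-treated with PDE inhibitor Ro20-1724 (0.1 mM final) and compound 10 min at room temperature, then stimulated with NKH477 (200nM […]) for 30 min. cAMP read by HTRF (665/620 nm).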

[16] = molecular target: 5-hydroxytryptamine receptor 2A (Homo sapiens) (UniProt P28223); test: 5-hydroxytryptamine receptor 2A (HTR2A) small molecule agonists, cell-based qHTS assay (AID 1963587); also: nearly all actives have a fitted effect of over 30% in size
Chain of 5-hydroxytryptamine receptor 2A (Homo sapiens) (P28223 whole entry, looked up): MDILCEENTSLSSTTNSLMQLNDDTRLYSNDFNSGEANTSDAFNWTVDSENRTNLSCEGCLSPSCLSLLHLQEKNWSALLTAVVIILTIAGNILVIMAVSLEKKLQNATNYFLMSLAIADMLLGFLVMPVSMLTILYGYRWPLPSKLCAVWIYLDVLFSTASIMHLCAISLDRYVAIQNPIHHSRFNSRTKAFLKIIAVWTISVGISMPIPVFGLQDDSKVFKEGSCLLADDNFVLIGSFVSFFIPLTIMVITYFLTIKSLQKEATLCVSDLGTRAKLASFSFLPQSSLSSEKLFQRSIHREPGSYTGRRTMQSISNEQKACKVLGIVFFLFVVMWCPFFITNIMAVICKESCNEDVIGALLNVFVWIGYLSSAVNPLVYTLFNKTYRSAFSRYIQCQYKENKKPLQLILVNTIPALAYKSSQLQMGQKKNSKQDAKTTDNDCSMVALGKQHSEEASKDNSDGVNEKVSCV
Method in brief: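 CHO cells stably expressing human HTR2A, plated 18 h, loaded with calcium dye 1 h at 37 C. Agonist mode: compounds added and intracellular calcium fluorescence recorded kinetically for 2 min at 1 sec intervals.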

[17] = molecular target: Muscarinic acetylcholine receptor M1 (Homo sapiens) (UniProt P11229); test: Cholinergic receptor muscarinic 1 (CHRM1) small molecule antagonists, cell-based qHTS assay (AID 1963588); also: nearly all actives have a fitted effect of over 40% in size
Method in brief: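 Compounds were tested at 15 concentrations in three independent runs. Dye-loaded CHRM1-CHO cells were exposed 5 min at room temperature before stimulation by acetylcholine added at 50nM. Intracellular calcium was read kinetically on FDSS for 3 min.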

[18] = molecular target: Beta-2 adrenergic receptor (Homo sapiens) (UniProt P07550); test: Adrenergic beta2 receptor (ADRB2) small molecule antagonists, cell-based qHTS assay (AID 1963592); also: series mostly up to about 92 µM; nearly all actives have a fitted effect of over 50% in size
Chain of Beta-2 adrenergic receptor (Homo sapiens) (P07550 whole entry, looked up): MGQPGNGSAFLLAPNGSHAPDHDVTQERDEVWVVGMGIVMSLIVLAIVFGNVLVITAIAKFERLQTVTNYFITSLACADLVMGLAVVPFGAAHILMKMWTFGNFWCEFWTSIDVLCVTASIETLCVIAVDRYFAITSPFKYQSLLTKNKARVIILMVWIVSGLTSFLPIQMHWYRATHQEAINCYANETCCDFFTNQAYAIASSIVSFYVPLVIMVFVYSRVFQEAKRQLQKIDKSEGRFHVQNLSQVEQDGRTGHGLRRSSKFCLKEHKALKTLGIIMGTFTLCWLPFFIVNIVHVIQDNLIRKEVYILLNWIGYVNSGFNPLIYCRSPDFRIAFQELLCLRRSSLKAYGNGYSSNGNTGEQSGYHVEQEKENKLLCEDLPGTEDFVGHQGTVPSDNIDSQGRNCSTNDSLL
Method in brief: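 Assay format: CHO-ADRB2 cells, 18-20hr seeding at 37C/5% CO2, then compound plus 1nM isoproterenol agonist mix for 0.5hr RT. Homogeneous time-resolved fluorescence cAMP detection after 1hr, expressed as 665/615 nm ratio.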

[19] = molecular target: Beta-2 adrenergic receptor (Homo sapiens) (UniProt P07550); test: Adrenergic beta2 receptor (ADRB2) small molecule agonists, cell-based qHTS assay (AID 1963593);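 also: CHO cells stably overexpressing human ADRB2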
Method in brief: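 CHO cells stably over-expressing ADRB2 were plated overnight at 37C, then dosed with compounds plus a stimulation mix containing 100uM IBMX and 25uM Ro-20-1724 for 0.5hr at room temperature. cAMP was measured by HTRF competition, 1hr.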

[20] = molecular target: D(2) dopamine receptor (Homo sapiens) (UniProt P14416); test: Dopamine D2 receptor (DRD2) small molecule antagonists, cell-based qHTS assay (AID 1963595; active = well fitted inhibition curve with a large enough effect in the signal ratio in the repeat runs, with a control signal flat; the % refers to the signal ratio)
Method in brief: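 DRD2-HEK293; 0.1 mM Ro20-1724; cpd 10 min RT; NKH477 200 nM + quinpirole 12 nM, 30 min RT; HTRF cAMP (cAMP-d2/anti-cAMP cryptate), 665/620 nm ratio after 1 h.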

Measured: Potency

Cc1cc(C(C)(C)C)cc(C)c1CC1=NCCN1
not listed: [16] | [17] | [18] | [19] | [20]
inactive: all other assays above

CNC(=O)c1c(I)c(NC(=O)CCCCC(=O)Nc2c(I)c(C(=O)O)c(I)c(C(=O)NC)c2I)c(I)c(C(=O)O)c1I
not listed: [12] | [15]
inactive: all other assays above

CC12CCCC=C1C(=O)OC2=O (stereo not drawn)
not listed: [12] | [19]
inactive: all other assays above

Cc1cccc([N+](=O)[O-])c1C(=O)O
not listed: [15] | [16] | [19]
inactive: all other assays above

O=C(NC(Cc1cc(=O)[nH]c2ccccc12)C(=O)O)c1ccc(Cl)cc1 (stereo not drawn)
not listed: [16] | [19]
inactive: all other assays above

CCCCOC(=O)C(C)Oc1ccc(Oc2ccc(C(F)(F)F)cn2)cc1 (stereo not drawn)
not listed: [15] | [17]
inactive: all other assays above

CC(C(=O)O)c1cccc(Oc2ccccc2)c1 (stereo not drawn)
not listed: [12] | [16] | [17]
inactive: all other assays above

Cn1cnc2ncnc(N)c21
not listed: [17] | [19]
inactive: all other assays above

CCN(O)CC
not listed: [14] | [16] | [20]
inactive: all other assays above

CCOc1ccc2ccccc2c1C(=O)N[C@@H]1C(=O)N2[C@@H]1SC(C)(C)[C@@H]2C(=O)O
not listed: [15] | [17] | [19]
inactive: all other assays above
